# Screening results (PubChem)
# TDP1 inh = inhibitors of human tyrosyl-DNA phosphodiesterase TDP1. hit rate 0.28% among 350,000. Q9NUW8. AID 485290. recombinant TDP1, AlphaScreen DNA substrate cleavage. Potency, µM (top dose mostly 130 µM), without a hit: at the top dose activity change, negative = inhibition, hits mostly inhibitors; note: nearly all actives have a fitted effect of over 40% in size
#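 Recombinant E. coli-expressed Tdp1 (1 nM) preincubated with compound 15 min at RT, then 5'-biotin/3'-phosphotyrosine-FITC DNA substrate (15 nM) added for 5 min. AlphaScreen beads (10 ug/ml) added, 10 min RT; tyrosine-FITC cleavage read as signal loss.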
# TDP1 cell noCPT = qHTS for Inhibitors of human tyrosyl-DNA phosphodiesterase 1 (TDP1): qHTS in cells in absence of CPT | DT40 Tdp1-/- hTDP1 cells, no CPT, ATP luminescence, 48 h | Potency, µM (doses to about 46.2 µM), inactives show top-dose activity change, negative = growth inhibition, hits mostly inhibitors | hit rate 15% among 420,000; note: nearly all actives have a fitted effect of over 55% in size
#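 Cells were dispensed at 400 per well, compounds added by pin tool, plates incubated ≥48 hr at 37 °C, then CellTiter-Glo added for 30 min at room temperature before luminescence reading. Line: DT40 Tdp1-/- complemented with hTDP1; camptothecin omitted.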
# GCN5L2 inh = inhibitors of human GCN5L2 histone acetyltransferase; Q92830; GCN5L2 HAT assay, ThioGlo1 CoA-SH fluorescence; Potency, µM (highest dose often 58.9 µM), for inactives: at the highest dose activity change, negative = inhibition, hits mostly inhibitors; hit rate 0.21% among 390,000
#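 GCN5L2 (20nM final) in 50mM HEPES, 0.1mM EDTA pH 7.5, 0.01% Tween-20 was preincubated 15 min at room temperature with compound, then given ThioGlo1 (50uM), H3(1-25) peptide (75uM) and acetyl-CoA (70uM); CoA-thiol fluorescence (Ex340/Em540) was read at 0 and 20 min.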
# VDR inhibitor = vitamin D3 receptor (human) inhibition | P11473 | AID 504847 | hit rate 0.93% among 400,000 | VDR-SRC2-3 peptide fluorescence polarization, 2 h | Potency, µM, for inactives: max response, negative = inhibition, actives largely listed as inhibitors
#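 FP read-out; VDR + SRC2-3 coactivator peptide; 23 nl compound by pintool; 2 h RT incubation; reagents held at 4 deg C, protected from light.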
# PLK1 PBD block = PLK1 (human) polo-box domain binding inhibition; P53350; Potency, µM, without a hit: max response, negative = inhibition, most hits filed as inhibitors; hit rate 2.8% among 360,000; Plk1 PBD binding of FITC phosphopeptide, fluorescence polarization; note: series mostly up to about 57 µM; nearly all actives have a fitted effect of over 65% in size
# DT40 TDP1 CPT = DT40-hTDP1 cell growth loss with CPT; chicken DT40 Tdp1-/-;hTDP1 cells + 20 nM CPT, ATP luminescence, 48 h; AID 686979; hit rate 12% among 420,000; Potency, µM (titrated, usually from 46.2 µM), for the others: top-dose activity change, negative = growth inhibition, hits mostly inhibitors; note: nearly all actives have a fitted effect of over 55% in size
#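 Cell growth measured by CellTiter-Glo luminescence after a minimum 48 h, 37 C compound exposure with 20 nM CPT in Tdp1-knockout DT40 cells stably expressing hTDP1, seeded 400/well; qHTS titration format.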
# * marks the source's active call; other numbers are inactive results; ? = inconclusive; / = no result given; [ ] = dose if it differs, or a comment. Shown are actives, neighbours in structure and some others; about 18% of the full set was active somewhere. Calls come from the whole dose curve; as a rule, active = well fitted curve in the direction sought with a large enough effect; inconclusive = small, poorly fitted or top-dose-only effect, or another doubt; inactive = no such curve, though single readings can be large; an effect the other way counts as inactive or inconclusive. % is set by controls: 0 for no effect and ±100 for the full control effect; potency is the fitted concentration of half-maximal effect.
SMILES,TDP1 inh,TDP1 cell noCPT,GCN5L2 inh,VDR inhibitor,PLK1 PBD block,DT40 TDP1 CPT
CCCCOc1ccc(C(=O)NCCc2sc(-c3cccc(F)c3)nc2C)cc1,-1%,?,-1%,15%,/,?
COCCNC(=O)[C@H](C)/C=C/C(NC(=O)OCc1ccccc1)c1ccc(C(=O)OC)cc1 (stereo not given in full),7%,/,/,/,/,/
Cc1cc(-c2ccc(C)c(S(=O)(=O)Nc3ccc(C)c(N(C)C)c3)c2)on1,8%,?,-3%,2%,/,?
CCN(C[C@H]1N[C@@](Cc2ccccc2)(C(=O)OC)[C@H]2C(=O)N(Cc3ccccc3)C(=O)[C@@H]12)C(=O)Nc1ccc(C)cc1,1%,16µM*,-7%,11%,-5%,?
O=C(N/N=C/c1cc(Cl)ccc1O)c1ccncc1,13%,3.3µM*,-4%,?,3.4µM*,5.8µM*
CCOC(=O)CC[C@H](NC(=O)Cn1cnc(C(=O)Nc2ccc(C)c(C)c2)n1)C(=O)OCC,2%[56.1 µM],-21%,-1%,-15%,-9%,?
C[C@@H]1CN([C@@H](C)CO)C(=O)CCCn2nncc2CO[C@H]1CN(C)S(=O)(=O)c1cccs1,/,0%,/,/,-13%,-4%
COc1ccccc1CNc1nc(Nc2ccccc2OC)c2sccc2n1,/,4.6µM*,/,/,-2%,5.8µM*
O=C(c1ccc(F)cc1)N1CCCC(c2nc(-c3ccncc3)no2)C1 (stereo not given),/,?,-20%,12%,-2%,?
CCN(CC)c1ccc(NC(=O)C2CC(=O)N(Cc3ccccc3)C2)cc1 (stereo not given),3%,12µM*,-21%,-12%,-21%,?
COc1cc(CNC(C)(C)CO)cc(Br)c1OCc1ccccc1,-3%,?,0%,-1%,-5%,?
COc1cccc(NC(=O)c2cc(Cl)nnc2Cl)c1,2%,8.2µM*,-16%,-16%,-7%,0.52µM*
COCCNC(=O)c1ccc(CS(=O)(=O)c2ccc(OC)cc2)o1,0%,-11%,1%,-16%,-8%,-13%
O=C(CSc1nnc(-c2ccc(F)cc2)c2ccccc12)Nc1ccccc1,3%,?,-25%,-8%,-4%,?
CSCCC(NS(=O)(=O)c1ccc(C)cc1)C(=O)N1CCCCCCC1 (stereo not given),2%,16µM*,-3%,0%,1%,?
CN(Cc1ccc(F)cc1)S(=O)(=O)c1nnc(NC(=O)c2ccccc2Br)s1,3%,?,-15%,-18%,?,?
COc1ccc(S(=O)(=O)N(C)C[C@@H]2OCc3cnnn3CCCC(=O)N([C@@H](C)CO)C[C@@H]2C)cc1,/,6%,/,/,-6%,0%
O=C(OCC(=O)N1CCCCC1)c1cccc(NS(=O)(=O)c2ccccc2)c1,0%,-28%,2%,-14%,-5%,-23%
O=C(Nc1ccc(F)c(Cl)c1)c1cccnc1,/,?,1%,?,21µM*,?
CN(C(=O)CSc1nc2ccc(NC(=O)COc3ccc(F)cc3)cc2s1)c1ccccc1,4%,4.6µM*,-21%,1%,/,5.8µM*
CC(=O)c1ccc(N2CCN(c3ccc(S(=O)(=O)NCCN(C)C)cc3[N+](=O)[O-])CC2)cc1,-1%,?,1%,10%,0%,?
COCCCNC(=O)c1c(N)n(/N=C/c2cccs2)c2nc3ccccc3nc12,0%,?,-8%,-7%,-18%,18µM*
COc1ccc2c(c1)CCc1cnc(-n3ncc(C(=O)N(C)CC4CCCN(C)C4)c3C)nc1-2 (stereo not given),/,-10%,/,/,/,-11%
COc1ccc(NS(=O)(=O)c2cc(NC(=O)c3cnccn3)ccc2N2CCCC2)cc1,3%,?,-7%,?,21µM*,?
CCc1ccc(CNC(=O)C2Cc3cc(S(=O)(=O)N4CCCCCC4)ccc3N2C(C)=O)cc1 (stereo not given),6%,?,3%,3%,/,23µM*
